Reference: the supplement of paper PMC10849652
About 8,800 targets were measured; listed, in parts, are those with a hit and a random draw of the rest. About 0.5% of all pairs of compound and target were hits. Unmarked numbers belong to inactive results.

compound: C1=CC=C(C=C1)[C@H](COC2=CC3=C(C=C2)NC(=O)N3)NC(=O)C4=CC=CN(C4=O)CC5=CC(=C(C=C5)F)F; assay: log2 fold change, soluble protein after heating vs DMSO (PISA); higher = thermal stabilisation; K562 lysate, 10 uM; active = over 0.2 and 3.5 SD of the protein, either way, in both replicates (recomputed)
Method in brief: (§1)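 K562 pellets were dounce-homogenised in PBS pH 7.4 with 1 mM MgCl2, and the crude extract at 1 mg/mL protein was treated with 10 μM compound for 30 min. Aliquots were heated for 3 min across 48°C-58°C, pooled, and brought to 0.5% NP-40 at 4°C; soluble protein was the supernatant after 21,000xg for 90 min. Soluble protein was quantified by TMTpro 16plex LC-MS/MS with channel sums equalised, and reported as log2 fold change in thermal stability against DMSO controls, with values from duplicates.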

Sequence of UniProt Q9Y5Q9 (Q9Y5Q9 whole entry, looked up): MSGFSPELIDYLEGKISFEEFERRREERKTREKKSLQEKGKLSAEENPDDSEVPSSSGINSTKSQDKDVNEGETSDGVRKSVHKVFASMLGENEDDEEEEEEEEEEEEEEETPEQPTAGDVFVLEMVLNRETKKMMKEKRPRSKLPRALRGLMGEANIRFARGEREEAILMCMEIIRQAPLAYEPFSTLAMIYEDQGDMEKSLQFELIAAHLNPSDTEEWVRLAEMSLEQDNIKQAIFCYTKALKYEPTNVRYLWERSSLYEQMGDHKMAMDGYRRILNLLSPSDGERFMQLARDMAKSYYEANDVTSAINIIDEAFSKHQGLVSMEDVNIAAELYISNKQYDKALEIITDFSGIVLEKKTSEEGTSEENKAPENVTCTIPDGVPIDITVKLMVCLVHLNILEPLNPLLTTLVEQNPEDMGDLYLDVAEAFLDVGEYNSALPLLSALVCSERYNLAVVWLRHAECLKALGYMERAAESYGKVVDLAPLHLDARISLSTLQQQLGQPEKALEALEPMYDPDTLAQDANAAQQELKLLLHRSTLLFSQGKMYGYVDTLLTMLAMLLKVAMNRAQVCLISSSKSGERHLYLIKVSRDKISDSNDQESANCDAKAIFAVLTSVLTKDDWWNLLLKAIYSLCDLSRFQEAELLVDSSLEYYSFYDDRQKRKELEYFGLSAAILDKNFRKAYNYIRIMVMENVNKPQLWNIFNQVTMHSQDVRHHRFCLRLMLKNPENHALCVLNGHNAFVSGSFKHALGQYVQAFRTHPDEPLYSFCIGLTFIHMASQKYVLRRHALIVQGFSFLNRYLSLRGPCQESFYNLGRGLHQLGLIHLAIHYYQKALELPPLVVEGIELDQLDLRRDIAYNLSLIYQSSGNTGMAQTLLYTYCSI
Sequence of UniProt Q53GQ0 (Q53GQ0 whole entry, looked up): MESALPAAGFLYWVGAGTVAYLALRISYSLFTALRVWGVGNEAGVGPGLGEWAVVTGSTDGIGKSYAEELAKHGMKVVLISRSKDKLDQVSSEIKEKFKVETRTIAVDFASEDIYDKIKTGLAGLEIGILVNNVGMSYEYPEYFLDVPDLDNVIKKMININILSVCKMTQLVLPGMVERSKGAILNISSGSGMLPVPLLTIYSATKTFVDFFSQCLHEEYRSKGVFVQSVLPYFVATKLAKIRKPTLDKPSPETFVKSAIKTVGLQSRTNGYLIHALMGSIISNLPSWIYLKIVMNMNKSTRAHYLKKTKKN
Sequence of UniProt Q96A47 (Q96A47 whole entry, looked up): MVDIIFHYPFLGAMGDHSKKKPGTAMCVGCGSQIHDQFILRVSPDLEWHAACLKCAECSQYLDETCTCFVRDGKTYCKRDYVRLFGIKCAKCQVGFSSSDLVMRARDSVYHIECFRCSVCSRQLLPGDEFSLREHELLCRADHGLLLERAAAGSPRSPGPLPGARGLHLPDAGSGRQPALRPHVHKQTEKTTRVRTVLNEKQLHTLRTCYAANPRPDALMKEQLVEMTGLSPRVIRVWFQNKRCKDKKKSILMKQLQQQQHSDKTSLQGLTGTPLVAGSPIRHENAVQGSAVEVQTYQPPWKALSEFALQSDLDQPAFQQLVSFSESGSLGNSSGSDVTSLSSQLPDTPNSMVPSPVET
Sequence of UniProt Q5T447 (Q5T447 whole entry, looked up): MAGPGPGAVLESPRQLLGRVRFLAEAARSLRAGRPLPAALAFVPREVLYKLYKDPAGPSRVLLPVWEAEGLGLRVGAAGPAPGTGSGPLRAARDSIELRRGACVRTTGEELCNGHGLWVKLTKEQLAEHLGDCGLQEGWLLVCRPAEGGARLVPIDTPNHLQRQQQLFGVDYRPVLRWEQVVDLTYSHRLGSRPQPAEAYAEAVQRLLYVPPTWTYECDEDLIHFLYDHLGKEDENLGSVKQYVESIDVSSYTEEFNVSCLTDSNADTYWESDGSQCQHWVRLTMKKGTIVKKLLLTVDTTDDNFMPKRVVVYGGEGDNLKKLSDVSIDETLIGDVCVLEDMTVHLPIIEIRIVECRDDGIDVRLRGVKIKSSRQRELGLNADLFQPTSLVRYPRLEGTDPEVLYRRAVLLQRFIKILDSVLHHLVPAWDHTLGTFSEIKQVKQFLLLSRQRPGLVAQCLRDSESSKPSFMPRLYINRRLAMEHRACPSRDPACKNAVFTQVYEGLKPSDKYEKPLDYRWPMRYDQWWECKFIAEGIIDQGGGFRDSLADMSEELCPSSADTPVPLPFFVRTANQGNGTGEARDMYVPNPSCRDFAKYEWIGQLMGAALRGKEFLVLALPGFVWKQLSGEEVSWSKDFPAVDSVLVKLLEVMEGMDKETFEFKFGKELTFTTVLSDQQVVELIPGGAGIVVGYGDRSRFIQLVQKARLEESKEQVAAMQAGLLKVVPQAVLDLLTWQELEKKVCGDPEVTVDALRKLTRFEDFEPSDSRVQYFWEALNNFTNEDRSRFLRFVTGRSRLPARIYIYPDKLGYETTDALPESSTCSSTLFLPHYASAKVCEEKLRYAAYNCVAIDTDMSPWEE
Sequence of UniProt Q8TF64 (Q8TF64 whole entry, looked up): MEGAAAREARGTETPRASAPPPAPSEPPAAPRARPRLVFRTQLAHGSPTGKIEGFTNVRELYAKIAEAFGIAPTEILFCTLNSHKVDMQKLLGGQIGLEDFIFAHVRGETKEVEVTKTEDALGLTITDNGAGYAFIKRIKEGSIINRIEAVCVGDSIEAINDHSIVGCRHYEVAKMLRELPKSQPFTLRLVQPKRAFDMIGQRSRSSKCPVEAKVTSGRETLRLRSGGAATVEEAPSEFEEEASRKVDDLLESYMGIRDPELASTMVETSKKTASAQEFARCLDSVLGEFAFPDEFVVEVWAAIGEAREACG
Sequence of UniProt Q9HAV0 (Q9HAV0 whole entry, looked up): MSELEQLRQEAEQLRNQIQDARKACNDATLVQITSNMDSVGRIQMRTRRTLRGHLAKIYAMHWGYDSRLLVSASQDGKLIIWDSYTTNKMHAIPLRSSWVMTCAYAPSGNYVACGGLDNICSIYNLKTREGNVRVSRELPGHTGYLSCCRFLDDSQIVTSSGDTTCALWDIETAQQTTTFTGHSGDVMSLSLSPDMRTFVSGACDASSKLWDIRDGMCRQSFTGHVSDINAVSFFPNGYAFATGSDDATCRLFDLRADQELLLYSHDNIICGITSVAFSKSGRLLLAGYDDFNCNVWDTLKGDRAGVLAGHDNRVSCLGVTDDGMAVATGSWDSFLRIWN
Sequence of UniProt P22692 (P22692 whole entry, looked up): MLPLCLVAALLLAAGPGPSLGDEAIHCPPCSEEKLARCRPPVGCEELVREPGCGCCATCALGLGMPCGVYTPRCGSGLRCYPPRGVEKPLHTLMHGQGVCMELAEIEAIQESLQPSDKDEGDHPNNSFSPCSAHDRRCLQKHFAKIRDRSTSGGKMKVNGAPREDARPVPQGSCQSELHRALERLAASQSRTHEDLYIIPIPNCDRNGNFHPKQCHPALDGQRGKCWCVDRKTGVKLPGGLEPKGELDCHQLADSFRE
Sequence of UniProt Q9Y4H2 (Q9Y4H2 whole entry, looked up): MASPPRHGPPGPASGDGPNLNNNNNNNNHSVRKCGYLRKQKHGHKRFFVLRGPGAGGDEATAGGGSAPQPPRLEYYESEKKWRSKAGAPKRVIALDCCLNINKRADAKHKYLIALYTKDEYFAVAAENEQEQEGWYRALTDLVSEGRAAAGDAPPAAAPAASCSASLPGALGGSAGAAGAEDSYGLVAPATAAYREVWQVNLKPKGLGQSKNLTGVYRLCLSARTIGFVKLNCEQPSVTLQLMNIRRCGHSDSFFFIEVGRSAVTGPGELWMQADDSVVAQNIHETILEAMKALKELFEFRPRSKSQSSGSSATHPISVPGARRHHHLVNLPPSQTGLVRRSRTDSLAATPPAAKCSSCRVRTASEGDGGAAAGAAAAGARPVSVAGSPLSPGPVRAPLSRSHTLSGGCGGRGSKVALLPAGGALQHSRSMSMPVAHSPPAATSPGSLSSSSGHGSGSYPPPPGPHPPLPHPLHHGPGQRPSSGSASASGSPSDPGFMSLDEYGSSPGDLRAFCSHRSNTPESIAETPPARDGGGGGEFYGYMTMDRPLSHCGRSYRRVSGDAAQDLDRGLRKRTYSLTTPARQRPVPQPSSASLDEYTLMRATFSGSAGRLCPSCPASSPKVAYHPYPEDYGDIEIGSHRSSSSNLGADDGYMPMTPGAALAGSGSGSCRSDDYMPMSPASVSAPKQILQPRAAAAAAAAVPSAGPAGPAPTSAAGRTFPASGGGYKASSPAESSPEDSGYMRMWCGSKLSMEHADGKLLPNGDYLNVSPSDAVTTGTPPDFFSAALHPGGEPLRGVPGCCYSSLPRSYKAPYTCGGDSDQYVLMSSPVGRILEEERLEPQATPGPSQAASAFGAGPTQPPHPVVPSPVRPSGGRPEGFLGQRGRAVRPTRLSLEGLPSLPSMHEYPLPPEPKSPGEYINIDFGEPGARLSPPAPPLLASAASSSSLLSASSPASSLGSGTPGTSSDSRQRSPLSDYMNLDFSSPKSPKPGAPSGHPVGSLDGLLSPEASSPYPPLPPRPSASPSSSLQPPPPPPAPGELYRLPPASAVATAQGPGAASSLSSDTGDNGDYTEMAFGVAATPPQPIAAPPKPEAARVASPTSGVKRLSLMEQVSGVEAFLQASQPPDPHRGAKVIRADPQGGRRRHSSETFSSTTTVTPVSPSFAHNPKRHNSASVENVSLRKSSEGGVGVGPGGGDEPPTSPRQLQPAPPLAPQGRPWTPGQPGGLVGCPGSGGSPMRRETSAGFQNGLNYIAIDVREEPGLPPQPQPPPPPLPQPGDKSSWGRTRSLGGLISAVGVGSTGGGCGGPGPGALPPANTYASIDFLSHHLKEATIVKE
Sequence of UniProt Q9H9Y4 (Q9H9Y4 whole entry, looked up): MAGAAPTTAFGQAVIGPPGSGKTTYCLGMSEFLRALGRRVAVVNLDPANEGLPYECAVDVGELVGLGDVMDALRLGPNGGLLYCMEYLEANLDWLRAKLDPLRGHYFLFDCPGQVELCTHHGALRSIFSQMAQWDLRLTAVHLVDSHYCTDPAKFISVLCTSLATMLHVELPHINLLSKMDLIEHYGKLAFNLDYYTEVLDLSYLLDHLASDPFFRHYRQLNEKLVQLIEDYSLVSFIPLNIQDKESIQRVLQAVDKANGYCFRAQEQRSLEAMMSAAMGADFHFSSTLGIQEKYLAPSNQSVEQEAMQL

| Target | log2 fold change |
| --- | --- |
| H3-3A (UniProt P84243) | 0.059 |
| HNRNPUL1 (UniProt M0R247) | 0.059 |
| HOMER3 (UniProt Q9NSC5) | 0.072 |
| IGFBP4 (UniProt P22692) | 0.135 |
| HSPBAP1 (UniProt Q96EW2) | 0.069 |
| HIST2H2AA3 (UniProt Q6FI13) | 0.017 |
| HNRNPH2 (UniProt P55795) | 0.036 |
| GUSB (UniProt P08236) | 0.035 |
| GRB10 (UniProt Q13322) | 0.03 |
| JAK3 (UniProt P52333) | 0.031 |
| GNB4 (UniProt Q9HAV0) | 0.162 |
| HECTD4 (UniProt J3KPF0) | -0.013 |
| HMGCS1 (UniProt Q01581) | 0.043 |
| GON4L (UniProt Q3T8J9) | 0.027 |
| IRS2 (UniProt Q9Y4H2) | -0.091 |
| GYPA, A0A2R8Y7F9 | -0.088 |
| HSD17B12 (UniProt Q53GQ0) | -0.127 |
| HEATR3 (UniProt Q7Z4Q2) | -0.101 |
| GTF3C3 (UniProt Q9Y5Q9) | -0.018 |
| HECTD3 (UniProt Q5T447) | -0.06 |
| ISL2 (UniProt Q96A47) | 0.038 |
| GIPC3 (UniProt Q8TF64) | -0.002 |
| HSPA8 (UniProt E9PN89) | 0.003 |

compound: CC1=C(SC2=C1C(=N[C@H](C3=NN=C(N32)C)CC(=O)N)C4=CC=C(C=C4)Cl)C; assay: as above
Method in brief: as §1

| Target | log2 fold change |
| --- | --- |
| H3-3A (UniProt P84243) | 0.016 |
| HNRNPUL1 (UniProt M0R247) | -0.014 |
| HOMER3 (UniProt Q9NSC5) | -0.276 |
| IGFBP4 (UniProt P22692) | -0.099 |
| HSPBAP1 (UniProt Q96EW2) | -0.022 |
| HIST2H2AA3 (UniProt Q6FI13) | 0 |
| HNRNPH2 (UniProt P55795) | -0.007 |
| GUSB (UniProt P08236) | 0.022 |
| GRB10 (UniProt Q13322) | 0.022 |
| JAK3 (UniProt P52333) | -0.051 |
| GNB4 (UniProt Q9HAV0) | -0.074 |
| HECTD4 (UniProt J3KPF0) | 0.023 |
| HMGCS1 (UniProt Q01581) | -0.022 |
| GON4L (UniProt Q3T8J9) | 0 |
| IRS2 (UniProt Q9Y4H2) | 0.246 |
| GYPA, A0A2R8Y7F9 | -0.151 |
| HSD17B12 (UniProt Q53GQ0) | -0.006 |
| HEATR3 (UniProt Q7Z4Q2) | 0.022 |
| GTF3C3 (UniProt Q9Y5Q9) | -0.019 |
| HECTD3 (UniProt Q5T447) | 0.038 |
| ISL2 (UniProt Q96A47) | 0.058 |
| GIPC3 (UniProt Q8TF64) | 0.042 |
| HSPA8 (UniProt E9PN89) | 0.044 |

compound: CC1=C2C(=CC=C1)N=C(N(C2=O)C3=CC=CC=C3C)CN4C=NC5=C(N=CN=C54)N; assay: as above
Method in brief: as §1

| Target | log2 fold change |
| --- | --- |
| GPN2 (UniProt Q9H9Y4) | 0.07 |
| H3-3A (UniProt P84243) | 0.024 |
| KATNBL1 (UniProt Q9H079) | -0.111 |
| HYDIN (UniProt Q4G0P3) | -0.069 |
| HIST2H2AA3 (UniProt Q6FI13) | -0.111 |
| HNRNPH2 (UniProt P55795) | 0 |
| GUSB (UniProt P08236) | 0.016 |
| HECW2 (UniProt Q9P2P5) | -0.048 |
| GRB10 (UniProt Q13322) | 0.024 |
| JAK3 (UniProt P52333) | -0.129 |
| HNRNPM (UniProt M0R019) | -0.116 |
| GTPBP6 (UniProt O43824) | 0.385 |
| IPP (UniProt Q9Y573) | -0.009 |
| HECTD4 (UniProt J3KPF0) | 0.068 |
| HMGCS1 (UniProt Q01581) | 0.02 |
| ITGB1BP2 (UniProt Q9UKP3) | 0.116 |
| GON4L (UniProt Q3T8J9) | 0.008 |
| GORASP1 (UniProt Q9BQQ3) | -0.049 |
| HSD17B12 (UniProt Q53GQ0) | 0.059 |
| HEATR3 (UniProt Q7Z4Q2) | 0.008 |
| GTF3C3 (UniProt Q9Y5Q9) | 0.03 |
| HECTD3 (UniProt Q5T447) | 0.046 |

compound: Cc1sc2c(c1C)C(c1ccc(Cl)cc1)=N[C@@H](CC(=O)OC(C)(C)C)c1nnc(C)n1-2; assay: as above
Method in brief: as §1

| Target | log2 fold change |
| --- | --- |
| GPN2 (UniProt Q9H9Y4) | 0.057 |
| HMGA1 isoform 2 (UniProt P17096) | 0.055 |
| IGFBP4 (UniProt P22692) | -0.032 |
| KATNBL1 (UniProt Q9H079) | -0.012 |
| HSPBAP1 (UniProt Q96EW2) | 0.065 |
| HYDIN (UniProt Q4G0P3) | -0.078 |
| ITPRIP (UniProt Q8IWB1) | 0.054 |
| HIST2H2AA3 (UniProt Q6FI13) | 0.268 |
| HNRNPH2 (UniProt P55795) | 0.105 |
| GUSB (UniProt P08236) | -0.051 |
| HECW2 (UniProt Q9P2P5) | -0.093 |
| GRB10 (UniProt Q13322) | 0.045 |
| ITPR2 (UniProt Q14571) | -0.171 |
| GTPBP6 (UniProt O43824) | -0.439 |
| IPP (UniProt Q9Y573) | -0.099 |
| GNB4 (UniProt Q9HAV0) | 0.031 |
| HECTD4 (UniProt J3KPF0) | -0.03 |
| HMGCS1 (UniProt Q01581) | 0.003 |
| ITGB1BP2 (UniProt Q9UKP3) | 0.083 |
| GON4L (UniProt Q3T8J9) | 0.003 |
| IRS2 (UniProt Q9Y4H2) | -0.129 |
| GORASP1 (UniProt Q9BQQ3) | -0.031 |
| HSD17B12 (UniProt Q53GQ0) | 0.031 |
| HEATR3 (UniProt Q7Z4Q2) | -0.024 |
| GTF3C3 (UniProt Q9Y5Q9) | -0.052 |
| HECTD3 (UniProt Q5T447) | 0.034 |
| ISL2 (UniProt Q96A47) | -0.063 |
| GIPC3 (UniProt Q8TF64) | 0.013 |
| GPLD1 (UniProt P80108) | 0.209 |
| HSPA8 (UniProt E9PN89) | -0.219 |
